D1 mod: D1 CRE-luciferase signal change, two-sided – cell-based, HEK293 D1, dopamine EC30, D1 allosteric modulator project, primary screen. dopamine EC30 potentiation; actives deviate in either direction. B-score at 10 µM. 58,000 compounds, 5.9% hits. AID 641, 2007;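 active = luminescence count or its row- and column-corrected plate score outside the 99.7% band of the plate's sample wells, on either side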
Target sequence (P21728 whole entry, looked up): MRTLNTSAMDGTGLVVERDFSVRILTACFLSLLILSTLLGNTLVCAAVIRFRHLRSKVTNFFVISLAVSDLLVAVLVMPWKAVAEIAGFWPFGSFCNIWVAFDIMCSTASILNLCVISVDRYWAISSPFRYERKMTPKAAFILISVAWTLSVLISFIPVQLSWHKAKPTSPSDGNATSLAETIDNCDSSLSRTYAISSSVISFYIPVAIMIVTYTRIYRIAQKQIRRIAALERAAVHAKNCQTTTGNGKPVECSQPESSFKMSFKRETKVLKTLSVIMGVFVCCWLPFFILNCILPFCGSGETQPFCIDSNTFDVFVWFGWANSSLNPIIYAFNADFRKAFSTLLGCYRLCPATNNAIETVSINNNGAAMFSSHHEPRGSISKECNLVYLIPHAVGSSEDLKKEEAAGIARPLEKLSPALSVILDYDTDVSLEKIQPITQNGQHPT
CYP2C9 act: human CYP2C9 activators, primary screen, biochemical, luminescence | Cytochrome P450 2C9 (Homo sapiens), P11712 | recombinant CYP2C9, luciferin-H conversion; stronger effect = higher value; factor 1 = untreated enzyme, 0 = blocked | activation factor at 5 µM | 96,000 compounds, 1.4% hits | AID 1024, 2008;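 active = activation factor of 2 or more for CYP2C9 at a 5 µM dose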
CYP2C19 activ: human CYP2C19 activators, primary screen, biochemical, luminescence. recombinant CYP2C19, luciferin-H EGE luminescence; stronger effect = higher value; 0 = fully inhibited enzyme, 1 = untreated enzyme. activation factor at 5 µM. 96,000 tested, under 10 active. AID 1025, 2008;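 active = activation factor of at least 2 at 5 µM in the primary screen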
hDAT+cocaine: changed hDAT dopamine uptake under cocaine IC80, either direction, primary screen, cocaine antagonist project, cell-based, LLC-PK1 hDAT, [14C]-dopamine uptake, MLSMR | B-score at 10 µM | 110,000 compounds, 1.3% hits | Sodium-dependent dopamine transporter (Homo sapiens), Q01959 | LLC-PK1 hDAT cells, [14C]-dopamine uptake with cocaine IC80; actives deviate in either direction;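 active = Z score or B-score, a plate-position-corrected score, falls beyond the plate's 99.7% confidence bounds, in either direction; inactive = both scores lie inside the 99.7% bounds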
CYP2C19 inhib: blockers of cytochrome P450 2C19 activity – biochemical, luminescence, ADME assay, primary screen; P33261; CYP2C19 Supersomes, luciferin-H EGE luminescence, 30 min; inhibition, % at 5 µM; 96,000 compounds, 21% hits; AID 778, 2007;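 active = CYP2C19 inhibition above a set limit at 5 µM in the primary screen, cut at about 50% in these data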
CYP2C9 inh: blockers of cytochrome P450 2C9 activity – biochemical, luminescence, ADME assay, primary screen; CYP2C9 Supersomes, luciferin-H conversion; inhibition, % at 5 µM; 96,000 compounds, 20% hits;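 active = blocking of liver enzyme CYP2C9 beyond about 50% at 5 µM, limit read from the data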
Hits are given with their value; n = inactive; x = not tested or not shown. Compounds with a hit are over-represented: about 28% of the library has one in this group of screens.

SMILES	D1 mod	CYP2C9 act	CYP2C19 activ	hDAT+cocaine	CYP2C19 inhib	CYP2C9 inh
COC1(OC)C(/C=C/c2ccc(C)cc2)C(C#N)(C#N)C1(OC)OC (stereo not drawn)	x	x	x	n	x	x
COCCNC(=O)c1onc(CSc2cc(C)ccc2C)c1C(=O)O	x	n	n	n	n	n
CC(=O)CCc1c(C)[nH]c2ccccc2c1=O	n	2.2	n	n	n	n
COc1cc(Cl)c(S(=O)(=O)NCCCN2CCOCC2)cc1Cl	x	n	n	n	n	n
c1ccc2[nH]c(CSc3nc4ccccc4s3)nc2c1	x	n	n	n	98.3	52.9
CC(=O)Nc1ccc(S(=O)(=O)Nc2cccc(-c3nc4ccccc4o3)c2)cc1	x	n	n	n	91	98
COC(=O)C1=C(O)/C(=C\c2ccc(CNC(=O)C(=O)Nc3ccc(C)c(C)c3)o2)N=C1C	x	n	n	n	50	80
O=C1CCCN1Cc1ncnn1-c1ccccc1	n	x	x	n	x	x
O=C(O)c1cccc(NS(=O)(=O)c2cccc3nsnc23)c1	x	n	n	n	n	n
COc1ccc(-n2c(SCC(=O)Nc3ccccc3)nc3c(c2=O)SCC3)cc1	x	n	n	n	n	n
CCOc1ccc2nc(NC(=O)C3CCN(S(=O)(=O)c4cnc[nH]4)CC3)sc2c1	n	n	n	n	84	84
Cc1nnc(SCc2nc3ccccc3[nH]2)s1	n	n	n	n	n	n
CC(C)N1C(=O)CCC1C(=O)NCCc1ccc(Cl)cc1 (stereo not drawn)	n	x	x	x	x	x
CN(c1ccccc1)S(=O)(=O)c1ccc(C(=O)OCC(=O)NCc2ccco2)cc1	n	n	n	n	97	94
O=C(CSc1cn(CCNC(=O)c2cccs2)c2ccccc12)NC1CCCC1	x	n	n	n	68.6	82.4
CCCNC(=O)COC(=O)c1ccccc1OCc1ccc(Cl)cc1	x	n	n	n	87	78
Cn1cc(C(=O)c2ccc(Cl)cc2Cl)cc1C(=O)N/N=C(\N)COc1cccc(C(F)(F)F)c1	x	n	n	n	64	62
CCOC(=O)c1cccnc1SCC(=O)N(C)c1ccccc1	n	n	n	n	n	n
COC(=O)c1cc(C(=O)OC)n(Cc2ccc(Br)cc2)n1	x	n	n	n	90.7	57.6
CC(NS(=O)(=O)c1ccc(Br)cc1)C(c1cccs1)N1CCOCC1 (stereo not drawn)	x	x	x	n	x	x
COc1ccc(NC(=O)c2oc3ccc(S(=O)(=O)N4CCC5(CC4)OCCO5)cc3c2C)cc1	-3.3	n	n	n	n	n
C#CCNC(=O)C1=C[C@@H](C2CC2)C[C@@H](OCc2ccc(CO)cc2)O1	x	x	x	n	x	x
NC1=NC2(CCCCC2)n2c(nc3ccccc32)N1	-4.64	n	n	n	n	n
CCOC(=O)CSc1nc2ccccc2c(=O)n1NC(=O)c1ccccc1	n	n	n	n	n	67
Cc1ccc(Sc2c(C)[nH]n(C(C)(C)C)c2=O)cc1	n	n	n	n	87.6	86.7
SMILES	D1 mod	CYP2C9 act	CYP2C19 activ	hDAT+cocaine	CYP2C19 inhib	CYP2C9 inh
Cc1ccc2c(C)nc(Nc3nc(CSc4nnnn4-c4ccccc4)cc(=O)[nH]3)nc2c1	n	n	n	n	60	88
CC(C)CC(NS(=O)(=O)c1ccc2c(c1)oc(=O)n2C)C(=O)NCc1cccnc1 (stereo not drawn)	n	n	n	n	53	n
Cc1cc(C(=O)CN2C(=O)NC3(CCCc4ccccc43)C2=O)c(C)n1C (stereo not drawn)	x	n	n	n	n	72
COc1ccc(S(=O)(=O)N(C)c2ccc(C(=O)N3CCC(C(N)=O)CC3)cc2)cc1	n	n	n	n	n	50
Cc1noc(/C=C/N(C)C)c1S(=O)(=O)N1CCC(C(=O)O)CC1	n	n	n	n	n	n
Cc1ccc(NC(=O)C2CC(=O)OC23CCOC(C)(C)C3)cc1 (stereo not drawn)	x	n	n	n	66.3	n
CN(C)CCCNCCCNC(=O)/C(=N\O)c1ccccn1	x	x	x	n	x	x
O=C(CN1CCOCC1)Nc1ccc(S(=O)(=O)NC2CCCCC2)cc1	n	n	n	n	n	n
CC(OC(=O)c1cc2sccc2n1C)C(=O)NCCc1ccccc1 (stereo not drawn)	n	n	n	n	52	83
C=CCNCC(=O)NN=C(c1ccccc1)c1ccccc1	x	n	n	n	n	n
C/C=C/C(=O)N1CC2(CC(c3cccc(NC(=O)COc4ccc(Cl)cc4)c3)=NO2)C[C@@H]1C(N)=O (stereo partly drawn)	x	x	x	n	x	x
O=C(NCc1ccccc1)C1CC2CCCC(C1)C2=O (stereo not drawn)	n	n	n	n	n	n
CCN(CC)C(=O)N1CCN(S(=O)(=O)c2ccc(C)cc2)CC1	x	n	n	n	n	n
O=C(Nc1cccc(C(F)(F)F)c1)OCCN1CCN(Cc2ccccc2)CCC1=O	x	x	x	n	x	x
CCO[C@@H]1OC(C(=O)N2CCN(Cc3ccccc3)CC2)=C[C@H](c2coc3ccccc3c2=O)[C@H]1CCCO	x	x	x	n	x	x
COC(=O)C1(C)Nc2ccccc2C(=O)N1c1ccccc1C (stereo not drawn)	n	n	n	n	n	n
Cc1ccc(Cn2c(CN3CCOCC3)nc3c2c(=O)n(C)c(=O)n3C)cc1	n	x	x	n	x	x
COC(=O)c1c(NS(=O)(=O)c2cccs2)sc2c1CCCC2	n	n	n	n	n	n
CCOC(=O)c1ccc(N2C(=O)c3n[nH]c(C)c3C2c2ccc(OC)cc2OC)cc1 (stereo not drawn)	n	x	x	n	x	x
O=C(N/N=C/c1ccc([N+](=O)[O-])o1)c1cc(-c2ccncc2)nc2ccccc12	x	n	n	n	53	90
Cc1noc(C(=O)N2CC3(C)CC2CC(C)(C)C3)c1Cl (stereo not drawn)	n	n	n	n	81.7	n
COc1ccccc1OCCC(=O)OCC(=O)Nc1ncc(Cl)cc1Cl	n	n	n	n	87.2	n
C/C(=N\NC(=O)c1csc2ccccc12)c1ccc(O)cc1	x	2.8	n	n	84	n
COc1ccccc1C(=O)Nc1ccccc1N1CCN(S(C)(=O)=O)CC1	n	n	n	n	69	74
Nc1cc(=O)[nH]n1C1CCN(c2ccccc2)CC1	n	n	n	n	n	n
CCc1c(C)[nH]c2ccccc2c1=O	n	4.7	n	n	n	n
CCOc1ccccc1Cn1c(=O)oc2ccc(C)cc21	n	x	x	n	x	x
CC1CCN(C(=O)CSc2nnc(-c3cc4ccccc4cc3O)n2Cc2ccco2)CC1	n	n	n	n	66.7	74.4
CCN(CC)c1ccc(NS(=O)(=O)c2ccc3c(c2)oc(=O)n3C)c(C)c1	n	n	n	n	83.6	52.9
NC(=O)CSc1nnc(Cc2csc(Nc3ccccc3)n2)n1Cc1ccccc1	n	n	n	n	66	n

Source: PubChem
